Assay outcomes deposited in PubChem BioAssay by National Center for Advancing Translational Sciences (NCATS).
This excerpt belongs to a sample that is enriched for hits.
IMPase Li inh = qHTS Assay for Identifying the Cell-Membrane Permeable IMPase Inhibitors: Potentiation with Lithium; CHO-M1 cells, IP1 TR-FRET (IP-One), carbachol + lithium; Potency, µM (top dose mostly 59.4 µM), hits mostly inhibitors; 210,000 tested, 0.35% active; AID 1457, 2008;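 further: IP1 builds up when IMPase is blocked and the TR-FRET signal falls; nearly all actives have a fitted effect of over 50% in size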
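Lithium-sensitised IP1 accumulation assay; M1-expressing CHO cells treated 30 min at 37C with compound. Competitive antibody detection by time-resolved FRET followed a 10 min room-temperature lysis step.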
IMPase cell inh = qHTS Assay for Identifying the Cell-Membrane Permeable IMPase Inhibitors. Inositol monophosphatase 1 (Rattus norvegicus), P97697. CHO-M1 cells, IP1 accumulation, HTRF TR-FRET ratio. inhibition (IP1 accumulation), % at 46.1 µM. 120,000 tested, under 10 active. AID 901, 2007; active means well fitted curve in the direction sought with a large enough effect in the signal ratio, not every such curve was filed as active; the % refers to the signal ratio;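 further: cells stimulated with carbachol in lithium chloride buffer; higher means more IMPase inhibition seen as more IP1 and lower FRET ratio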
Target sequence (P97697 whole entry, looked up): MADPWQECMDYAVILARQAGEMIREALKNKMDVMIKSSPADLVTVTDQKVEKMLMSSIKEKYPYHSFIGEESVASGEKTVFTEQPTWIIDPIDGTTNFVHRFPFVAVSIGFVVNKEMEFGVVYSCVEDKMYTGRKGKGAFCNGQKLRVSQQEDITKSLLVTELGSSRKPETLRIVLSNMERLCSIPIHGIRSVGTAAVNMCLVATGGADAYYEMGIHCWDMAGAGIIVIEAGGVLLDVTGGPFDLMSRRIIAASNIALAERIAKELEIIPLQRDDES
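Cellular IMPase inhibition is scored as a rise in cytosolic IP1, detected by competitive TR-FRET between d2-labelled IP1 and a europium anti-IP1 antibody. M1-expressing CHO cells were stimulated with carbachol for 30 min at 37C, with lithium (50 mM LiCl) present in the buffer.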
12-hLO inh = qHTS Assay for Inhibitors of 12-hLO (12-human lipoxygenase); 150,000 tested, 0.12% active; Potency, µM (series often up to 57.1 µM), actives largely listed as inhibitors; purified 12-hLO, xylenol orange hydroperoxide absorbance; Polyunsaturated fatty acid lipoxygenase ALOX12 (Homo sapiens), P18054; further: nearly all actives have a fitted effect of over 55% in size
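Hydroperoxide output read as Fe(III)-xylenol orange absorbance, 573-to-405 nm ratio, after 30 min reaction with 40 uM arachidonic acid. Enzyme: 150 nM purified human 12hLO, 15 min compound preincubation; 25 mM Hepes pH 7.0, room temperature.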
PNC inhibitor = High Content Assay for Compounds that inhibit the Assembly of the Perinucleolar Compartment; PC3M PTB-GFP, PNC prevalence imaging, 16 h; active compounds read low; activity change (PNC), negative = inhibition, % at 10 µM; 140,000 tested, 3.1% active; AID 2417, 2010;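 active means readout at or below -70, meaning at least 70% loss of cells showing the perinucleolar compartment, a nuclear body marking cancer cells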
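Read-out is percentage of cells bearing a perinucleolar compartment, from automated 20x imaging of fixed, Hoechst-stained PC3M PTB-GFP cells. Cells were seeded 4 h, then exposed 16 h to compound (23 nl of library stock) in duplicate plates.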
Large screens that a line does not name were inactive. Unless noted, the call rests on the fitted dose curve; in most records, active means well fitted curve in the direction sought with a large enough effect; inconclusive means small, poorly fitted or top-dose-only effect, or another doubt; inactive means no such curve, though single readings can be large; an effect the other way counts as inactive or inconclusive.

C[C@@H]1O[C@@H](O[C@H]2C[C@@H](O)[C@]3(CO)[C@@H]4[C@@H](O)C[C@]5(C)[C@H](C6=CC(=O)OC6)CC[C@@]5(O)[C@H]4CC[C@@]3(O)C2)[C@H](O)[C@H](O)[C@@H]1O	none (no result: IMPase Li inh, IMPase cell inh, PNC inhibitor)
CN1CCN(Cc2ccccc2Sc2ccccc2)CC1	PNC inhibitor -86 (no result: IMPase cell inh)
CN1CCN(c2ccc(S(=O)(=O)C(F)(F)F)cc2[N+](=O)[O-])CC1	PNC inhibitor -98
O=c1[nH]c(=O)n([C@H]2C[C@H](O)[C@H](CO)O2)cc1/C=C\Br	IMPase cell inh inconclusive (no result: IMPase Li inh, PNC inhibitor)
C[C@@H]1O[C@H]1P(=O)(O)O	12-hLO inh inconclusive (no result: IMPase Li inh, PNC inhibitor)
O=C(O)C1(c2ccc(Cl)cc2)CCC1	PNC inhibitor -81
O=C(Oc1c(Br)cc(Br)c2cccnc12)N1CCCCC1	IMPase Li inh 13µM (no result: IMPase cell inh, 12-hLO inh, PNC inhibitor)
Oc1ccc([C@H](O)[C@@H]2CCCCN2)cc1O	none (no result: IMPase Li inh, IMPase cell inh, PNC inhibitor)
CC(C)CNC(=O)c1c(N)n(Cc2ccc3c(c2)OCO3)c2nc3ccccc3nc12	none
C/C(=N\N1CCN(C)CC1)c1c(O)[nH]c(=O)[nH]c1=O	PNC inhibitor -121.5 (no result: IMPase cell inh)
O=c1c2ccccc2nc(CNCc2ccco2)n1-c1ccc(F)cc1	PNC inhibitor -83 (no result: IMPase cell inh)
CCOC(=O)c1c(N)n(Cc2ccc(OC)cc2)c2nc3ccccc3nc12	none
O=C(Oc1c(Cl)cc(Cl)c2ccccc12)N1CCCCC1	PNC inhibitor inconclusive
